Results from PubChem BioAssay AID1645870 (National Center for Advancing Translational Sciences (NCATS), 2021).
Several values for one entry are separate records, joined by “and”; a condition that tells them apart may be missing. Equal values may be shown once. The campaign covered roughly 59,000 compounds. About 1,500 (2.5%) were called active. Inconclusive results (about 10%) are left out. Calls come from the whole dose curve; as a rule, active = well fitted inhibition curve with a large enough effect; inconclusive = small, poorly fitted or top-dose-only effect; inactive = flat fitted curve, though single readings scatter. Shown is part of a subset that was picked to be rich in actives. Some compounds were tested as several samples or in several runs, with calls that do not always agree.

Target: N-terminal Xaa-Pro-Lys N-methyltransferase 1 (Homo sapiens) (UniProt Q9BV86)
Assay: Primary qHTS for Inhibitors of N-terminal methyltransferase 1 (NTMT1): MTaseGlo Assay; note: nearly all actives have a fitted effect of over 65% in size;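 for activity change, negative = inhibition: plate controls were DMSO vehicle for no effect and no enzyme for full effect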
Details: NTMT1 MTase-Glo SAH luminescence, purified enzyme; series mostly up to 114 µM; activity change, negative = inhibition: at the top concentration
Excerpt: Assay Submitter (PI): Rong Huang Ph.D.
Purdue University, West Lafayette, IN 47907
The N-terminal methytransferase 1 is the first methyltransferase that methylates protein alpha-N-amines and plays an important role in regulating cell mitosis, chromatin interactions and DNA repair. It is observed to be over-expressed in various cancer patient tissues like malignant melanoma and colorectal cancer tissues. Knockdown of NTMT1 in cancer cells causes cell mitotic defects and enhances sensitivity to DNA damaging chemotherapeutics. […] These critical cellular processes in which NTMT1 is implicated, coupled with emerging links to cellular dysfunction, strengthen the inference that NTMT1 is a compelling novel anticancer target. Progress have been made in understanding the molecular properties of NTMT1 and the biological consequences of protein alpha-N-terminal methylation, but there are no specific small molecule probes available for NTMT1 to fully characterize its MTase activity. To address this unmet need, a panel of assay is created and established to enable quantitative high-throughput screening (qHTS) for novel, potent, and selective small molecule NTMT1 inhibitors. Two orthogonal qHTS that use different reagents (ThioGlo vs. MTaseGlo) are developed for primary robotic screening against the NCATS chemical library of more than 400,000 small molecules. Identified inhibitors are reacquired, validated, and further characterized.
MTaseGlo Assay is a luminescence screen that measure the activity of methyltransferases based on the reaction product S-adenosyl homocysteine (SAH). The substrate SAM is converted to SAH upon enzyme activation. MTase-Glo reagent and detection solution convert SAH to ATP and measure the light from the luciferase reaction.
Materials: NTMT1 enzyme, substrate SPKRIA, control peptide RCC1-6 is provided by the Huang laboratory.
SEQUENCE No. (e.g., 1, 2, 3, etc.); […] (e.g., Cells, Incubation, Reagent, etc.); VALUE; DESCRIPTION
1; Enzyme; 3 uL; Dispense enzyme mixture (final concentrations of 125 nM NTMT1 and 100 uM SAM) into Greiner 1536-well white / solid bottom assay plate (Greiner Bio One, Monroe, NC).
2; Compounds; 23 nL; Compounds and controls were transferred via a Kalypsys Pin Tool (Wako USA) equipped with a 1536-slotted pin array (Wako Automation, Richmond, VA)
3; Incubation; 15 min; Incubate at room temperature
4; Substrate; 1 uL; Dispense 1 uL of substrate at final concentration of 1 uM. Buffer solution was dispensed in control wells. The assay plate was covered with metal lids.
5; Incubation; 30 min; Incubate at room temperature, protected from lights.
6; Reagent; 1 uL; Dispensed 5x MTase-Glo detection reagent (R) into the assay plate. The plate was covered with metal lids.
7; Incubation; 30 min; Incubate the assay plates at room temperature in the dark to allow for SAH to be converted to ADP.
8; Reagent; 5 uL; Dispense 5 uL of 1x MTase-Glo Detection Solution (R) to allow for ADP to be converted to ATP which was then detected with a luciferase reaction.
9; Centrifuge; 15 sec; Centrifuge the assay plate for 15 seconds at 1000 RPM.
10; Incubation; 30 min; Assay plates were incubation at room temperature in the dark.
11; Detection; Luminescence; Plates were read on ViewLux detector (PerkinElmer). Data were normalized to no-enzyme (0% activity) and no-inhibitor (DMSO; 100%) controls, and the resulting percent inhibition data were fitted to a 4-parameter Hill equation using GraphPad Prism.
Potency is the fitted concentration of half-maximal effect.

Chain of N-terminal Xaa-Pro-Lys N-methyltransferase 1 (Homo sapiens) (Q9BV86 whole entry, looked up): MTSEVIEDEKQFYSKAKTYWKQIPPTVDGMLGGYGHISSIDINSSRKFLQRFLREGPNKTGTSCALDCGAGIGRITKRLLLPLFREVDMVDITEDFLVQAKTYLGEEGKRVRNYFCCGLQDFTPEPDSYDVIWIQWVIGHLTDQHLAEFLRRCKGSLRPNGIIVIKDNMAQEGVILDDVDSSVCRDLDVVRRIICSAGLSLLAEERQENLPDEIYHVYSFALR

SMILES | activity change, negative = inhibition | Potency
Cc1cc(C)n2ncc(C(=O)Nc3cccc(C#N)c3)c2n1 | 2.61% [at 29.8 µM] (inactive) | 
Clc1cccc(-n2ncc3c(NCCc4ccccc4)ncnc32)c1 | -0.791% (inactive) | 
CN(CC(F)(F)F)c1nc(NCc2ccc(-c3cccnc3)cc2)c2ccccc2n1 | 25.3% (inactive) | 
Cc1cc(-c2nnc3n2CCCCC3)c(C)n1-c1ccc(C(F)(F)F)cc1 | 8.06% (inactive) | 
Cc1cc(Nc2cccc(C(F)(F)F)c2)nc2ccc(NC(=O)c3ccc(=O)[nH]c3)cc12 | 0.753% (inactive) | 
Cc1cc(C2N=C(Nc3nc4ccccc4o3)NC3=C2C(=O)CCC3)n[nH]1 (stereo unspecified) | -1.79% (inactive) | 
CC(=O)Oc1ccccc1C(=O)Nc1ncc([N+](=O)[O-])s1 |  | 25.1 µM (active)
CCOc1ccc(CCNC(=O)c2cnon2)cc1OCC | 12.9% (inactive) | 
COc1ccc(Cn2ccn(Cc3cccc(OC)c3)c(=O)c2=O)cc1 | -0.407% (inactive) | 
Fc1cc(Nc2nc(-c3ccncc3)nc3ccccc23)ccc1-c1ccc(F)c(F)c1F | -0.911% (inactive) | 
O=C1CCCC2=C1C(c1[nH]ncc1Cl)N=C(Nc1nc3ccc(F)cc3o1)N2 (stereo unspecified) | 2.12% (inactive) | 
CN1CC[C@H](c2c(O)cc(O)c3c(=O)cc(-c4ccccc4Cl)oc23)[C@H](O)C1 |  | 31.6 µM (active)
CCCn1c(C)nc2c(NCCCCN(CC)CC)nc(C)nc21 | 0.827% (inactive) | 
COCC1CCCN(C(=O)CC(c2ccc3c(c2)OCO3)c2c(O)cc(OC)cc2OC)C1 (stereo unspecified) | 8.9% [at 228 µM] (inactive) | 
CCCn1c(-c2ccc(F)cc2)nc2c(NCC3CCCN3CC)nc(C)nc21 (stereo unspecified) | -15.7% (inactive) | 
Cc1cc(C)n2ncc(C(=O)N3CCCC3)c2n1 | 15.8% (inactive) | 
COc1cc2c(cc1OC)CN(CCc1ccc(-n3nnc(-c4cc(OC)c(OC)cc4NC(=O)c4cc(=O)c5ccccc5o4)n3)cc1)CC2 | -7.78% [at 1.07 µM] (inactive) | 
O=C(O[C@@H]1Cc2c(O)cc(O)cc2O[C@H]1c1cc(O)c(O)c(O)c1)c1cc(O)c(O)c(O)c1 |  | 44.7 µM (active)
COc1ccc(C2Nc3ccccc3C(=O)N2Cc2ccc(CNC(=O)CO)cc2)cc1COc1ccc(NC(C)=O)cc1 (stereo unspecified) | 12% (inactive) | 
Cc1cc(Nc2cc(C)c(C#N)c(NC(C)CCCC(C)(C)O)n2)n[nH]1 (stereo unspecified) | -16.6% (inactive) | 
Cc1cc2c(s1)c1cnn(Cc3c(F)cccc3Cl)c(=O)c1n2C | 12.9% (inactive) | 
NC(=O)C1CCN(c2cc(-c3ccc4c(c3)OCCCO4)ncn2)CC1 | -0.544% [at 57.5 µM] (inactive) | 
COc1ccc(NC(=O)c2cnn3c(C)cc(C)nc23)cc1OC | -0.855% (inactive) | 

SMILES | activity change, negative = inhibition | Potency
COc1ccc(C2Nc3ccccc3C(=O)N2Cc2ccco2)cc1COc1cccc(NC(C)=O)c1 (stereo unspecified) | -15% (inactive) | 
CN1C(=O)[C@@H](NC(=O)c2n[nH]c(Cc3ccccc3)n2)COc2ccccc21 | 19.5% (inactive) | 
COc1cccc(C(=O)Nc2ccc3nc4n(c(=O)c3c2)CCCCC4)c1 |  | 50.1 µM (active)
COc1cc(F)c(S(=O)(=O)N2CCCN(S(=O)(=O)c3ccc(N)cc3)CC2)c(F)c1 | -9.22% [at 57.5 µM] (inactive) | 
COc1ccc(-c2cncc(NC(=O)c3cccs3)c2)cc1OC | -13% (inactive) | 
CCOC(=O)c1c(CNCc2ccccc2F)c2sc(C)cc2n1C | -4.22% (inactive) | 
O=C(Nc1ccc(S(=O)(=O)N2CCC(c3nc4ccccc4s3)CC2)cc1)c1ccccc1F | 7.07% (inactive) | 
O=c1c2ccccc2nc2sc(Nc3ccc(Oc4ccccc4)cc3)nn12 | 6.69% (inactive) | 
COc1cccc(C(=O)Nc2nnc(S(=O)(=O)N3CCOCC3)s2)c1 | 9.65% (inactive) | 
C[S+](=O)([O-])c1ccc(-c2ccc(=O)n(CC(=O)NCCc3ccccc3)n2)cc1 | 15.9% (inactive) | 
CC(C)(C)C1CCc2c(sc(NC(=O)c3ccccc3F)c2C(=O)N2CCCCC2)C1 (stereo unspecified) | -4.14% (inactive) | 
Cc1ccc(-c2cc(C(=O)Nc3cccc(Cl)c3)c3ccccc3n2)cc1C | 0.0238% (inactive) | 
Cc1cccc2nc(-c3ccc(Cl)s3)c(Nc3ccc4c(c3)OCCO4)n12 |  | 1.78 µM (active)
Cc1ccc(Cn2ncc3c4sc(C)cc4n(C)c3c2=O)c(C)c1 | 11.8% [at 57.5 µM] (inactive) | 
Fc1ccc(Cl)cc1-c1nc(Nc2ccncc2)c2nccnc2n1 |  | inactive and 39.8 µM (active)
Cc1cc(NC(=O)Nc2nnc(-c3ccncc3)s2)ccc1Cl | -28.9% (inactive) | 
Cc1cc(C)cc(OC(C)C(=O)Nc2nc3c(s2)CCCC3)c1 (stereo unspecified) | 5.1% (inactive) | 
Fc1cc(Nc2nc(-c3ccncc3)nc3ccccc23)ccc1-n1cncn1 |  | inactive
CCOC(=O)c1scc(-c2ccccc2)c1S(=O)(=O)Nc1ccccc1F | 0.149% (inactive) | 
Oc1c(Cl)cc(Cl)c(Cl)c1Cc1c(O)c(Cl)cc(Cl)c1Cl |  | 31.6 µM (active)
O=C(NC(c1ccco1)c1cc(Cl)c2cccnc2c1O)c1ccccc1 (stereo unspecified) | 18.9% (inactive) | 
CCOc1ccccc1NC(=O)CN1CCN(S(=O)(=O)c2ccc(Br)cc2)CC1 | -13.4% (inactive) | 
CC(C)c1ccccc1-c1nc(NCc2ccc(-c3cccnc3)cc2)c2occc2n1 | 6.29% (inactive) | 
